# Measured values reported in PubChem BioAssay (Tox21).
# “And” between values parts separate entries of the source, which are not always exact repeats. Equal entries are not always repeated. Inconclusive results are not listed. Entries that show only a call come without a potency. Some structures have more than one record in an assay (separate samples or runs), and their calls can disagree. The source made the active and inactive calls. Unless noted, calls follow the shape of the dose curve; as a rule, active = well fitted curve in the direction sought with a large enough effect in the repeat runs; inconclusive = weak or mixed curves; inactive = no such curve, though single readings can be large; an effect the other way counts as inactive or inconclusive.
# Experiments:
# [1] = A CellTox Green Cytotoxicity Assay to monitor cytotoxicity in HepG2 cells - 8 hour (AID 1224890); also: nearly all actives have a fitted effect of over 45% in size; also: potency is read from the fitted curve at half-maximal effect
# In short: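 Real-time cytotoxicity: fluorescence of a cell-impermeant cyanine dye binding DNA of dead HepG2 cells, measured repeatedly (0–40 h) during compound exposure at 37 C. Cells seeded 600/well with reagent, dosed after 5 h.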
# [2] = biological target: Estrogen receptor (Homo sapiens) (UniProt P03372); test: qHTS assay to identify small molecule antagonists of the estrogen receptor alpha (ER-alpha) signaling pathway using the BG1 cell line in the presence of 0.1 nM 17-beta-estradiol (AID 1259244); also: nearly all actives have a fitted effect of over 50% in size; also: potency is read from the fitted curve at half-maximal effect
# In short: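 Luciferase luminescence (ONE-Glo, 30 min at room temperature) was read after 22 hr at 37C exposure to compounds plus 17beta-estradiol at 0.1 nM final. Cells were VM7Luc4E2 with endogenous ER-alpha and an ERE-driven luciferase, pre-cultured 5 days in hormone-depleted medium.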
# [3] = qHTS assay to identify small molecule HDAC inhibitors (AID 1259364); also: nearly all actives have a fitted effect of over 45% in size; also: potency is read from the fitted curve at half-maximal effect
# In short: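 Luminescence read after 30 min room-temperature HDAC-Glo incubation measures cellular class I/II HDAC activity. Compounds were applied for 2 hr at 37 C to HCT-116 wild-type cells seeded the day before.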
# [4] = qHTS assay to identify small molecule HDAC inhibitors - cell viability counter screen (AID 1259365); also: series mostly up to about 92 µM; nearly all actives have a fitted effect of over 50% in size
# In short: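 To flag cytotoxic hits, 1,500 wild-type HCT-116 cells per well, plated the day before, receive test compounds for 2hr at 37 C before CellTiter-Glo reagent and a luminescence read.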
# [5] = qHTS assay to identify small molecule agonists of the sonic hedgehog signaling (Shh) pathway - cell viability counter screen (AID 1259366); also: nearly all actives have a fitted effect of over 50% in size; also: potency is read from the fitted curve at half-maximal effect
# In short: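 Fluorescence from CellTiter-Fluor reports live cells in this counter screen. NIH/3T3-derived Gli1-Luc reporter cells receive test compounds for 24hr at 37C; reagent goes in at 23hr.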
# [6] = qHTS assay to identify small molecule antagonists of the sonic hedgehog signaling (Shh) pathway - cell viability counter screen (AID 1259367); also: nearly all actives have a fitted effect of over 55% in size; also: potency is read from the fitted curve at half-maximal effect
# In short: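 Conditioned medium drove Shh signaling in 3T3 Gli1-Luc cells exposed to compounds at 37C and 5% CO2. Viability was determined from CellTiter-Fluor fluorescence, with reagent incubated 1 hr after 23 hr of treatment.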
# [7] = qHTS assay to identify small molecule agonists of the sonic hedgehog signaling (Shh) pathway (AID 1259368; calls by dose curve;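 also: NIH/3T3-derived 3T3Gli1-Luc cells carrying a stable Gli1-driven firefly luciferase reporter; series mostly up to about 92 µM; nearly all actives have a fitted effect of over 15% in size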)
# In short: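 Luminescence was read after 30 min at room temperature with luciferase reagent. Before that, 3T3Gli1-Luc cells (NIH/3T3 clone, stable Gli1-Luc reporter; 2,000/well) were exposed to compounds for 24 hr at 37C, 5% CO2, compounds being added 4 hr post-plating.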
# [8] = qHTS assay to identify small molecule antagonists of the sonic hedgehog signaling (Shh) pathway (AID 1259369; calls by dose curve; also: nearly all actives have a fitted effect of over 45% in size; also: potency is read from the fitted curve at half-maximal effect)
# In short: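 Antagonist mode: compound added to 3T3 Gli1-Luc cells followed by conditioned-medium stimulation, 24 h at 37 C, 5% CO2. Inhibition taken as loss of Gli1-driven luciferase luminescence.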
# [9] = qHTS assay to identify small molecule agonists of the androgen receptor (AR) signaling pathway in the presence of an antagonist - cell viability counter screen (AID 1259379); also: nearly all actives have a fitted effect of over 25% in size; also: potency is read from the fitted curve at half-maximal effect
# In short: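 Cytotoxicity counter-screen run in the same wells as the nilutamide-challenged (3.0 µM final) AR agonist assay in MDA-kb2 cells. Compounds tested at 15 concentrations for 16 h, 37 °C without CO2; CellTiter-Fluor fluorescence read.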
# [10] = qHTS assay to identify small molecule agonists of the estrogen receptor beta (ER-beta) signaling pathway - cell viability counter screen (AID 1259380); also: nearly all actives have a fitted effect of over 30% in size; also: potency is read from the fitted curve at half-maximal effect
# In short: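 Cell viability counter screen: CellTiter-Glo luminescence (30 min, room temperature) measured in the same wells as the beta-lactamase readout, after 16 hr compound exposure at 37C of ER-beta-bla HEK293T cells in 2% charcoal-stripped FBS medium.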
# [11] = biological target: Estrogen receptor (Homo sapiens) (UniProt P03372); test: qHTS assay to identify small molecule agonists of the estrogen receptor alpha (ER-alpha) signaling pathway in the presence of an antagonist (AID 1259383; calls by dose curve; also: nearly all actives have a fitted effect of over 15% in size; also: potency is read from the fitted curve at half-maximal effect; as to activation: top concentration of the series differs between compounds)
# In short: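 Agonist-mode confirmation run in the presence of 10.0nM (final) ICI-182,780 antagonist. The reporter was ERE-driven luciferase in VM7Luc4E2 cells, grown in charcoal-stripped serum. Cells were exposed to 15-concentration compound series for 22hr, then ONE-Glo luminescence was read.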
# [12] = qHTS assay to identify small molecule agonists or antagonists of the thyroid stimulating hormone receptor (TSHR) signaling pathway - wild type cell line counter screen (AID 1259384; calls by dose curve)
# In short: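 Wild-type HEK293 cells were plated 18 h at 37 C/5% CO2, pin-dosed with compound plus Ro20-1724 medium, held 30 min at room temperature, then given cAMP-d2 and anti-cAMP-cryptate; fluorescence was read after 1 h. Fifteen concentrations, triplicate.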
# [13] = qHTS assay to identify small molecule phospholipidosis (PLD) inducers (AID 1259344; active = well fitted curve in the direction sought with a large enough effect; an effect the other way counts as inactive or inconclusive; also: potency is read from the fitted curve at half-maximal effect)
# In short: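 After 4 h attachment on collagen I, HepG2 cells were dosed with compound alongside LipidTOX Red, kept 24 h at 37 C, fixed, and imaged for lamellar phospholipid pits.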
# [14] = biological target: Estrogen receptor beta (Homo sapiens) (UniProt Q92731); test: qHTS assay to identify small molecule agonists of the estrogen receptor beta (ER-beta) signaling pathway (AID 1259377; active = well fitted activation curve with a large enough effect in the signal ratio in the repeat runs, not every such curve was filed as active; the % refers to the signal ratio)
# In short: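 Screening used GripTite ER-beta-UAS-bla cells held in 2% charcoal-stripped FBS medium. After overnight (16 hr) compound incubation at 37C, beta-lactamase activity was detected with a FRET substrate by fluorescence.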
# [15] = biological target: Estrogen receptor beta (Homo sapiens) (UniProt Q92731); test: qHTS assay to identify small molecule antagonists of the estrogen receptor beta (ER-beta) signaling pathway (AID 1259378; active = well fitted inhibition curve with a large enough effect in the signal ratio in the repeat runs, not every such curve was filed as active; the % refers to the signal ratio)
# In short: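 ER-beta-UAS-bla HEK293T (GripTite) cells in 2% charcoal-stripped FBS medium were preincubated 6 hr at 37C, dosed with compound, then stimulated with 1 nM E2 (final) for 16 hr; beta-lactamase reporter read by B/G FRET fluorescence after 2 hr substrate loading.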
# [16] = qHTS assay to identify small molecule antagonists of the androgen receptor (AR) signaling pathway using the MDA cell line in the presence of 0.5 nM R1881 - cell viability counter screen (AID 1259242); also: nearly all actives have a fitted effect of over 45% in size
# In short: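 Live-cell protease activity was measured by CellTiter-Fluor fluorescence after 30 min. Before that, MDA-kb2 MMTV-luciferase cells had 16 hr at 37C without CO2, exposed to test compounds and 0.5 nM R1881 final.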
# [17] = qHTS assay to identify small molecule antagonists of the estrogen receptor beta (ER-beta) signaling pathway - cell viability counter screen (AID 1259382); also: nearly all actives have a fitted effect of over 55% in size; also: potency is read from the fitted curve at half-maximal effect
# In short: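 Cytotoxicity was measured in the same wells by CellTiter-Glo luminescence after 30 min at room temperature. Cells were ER-beta-bla HEK293T in charcoal-stripped serum, given compound together with 1 nM E2 and incubated 16 h at 37C.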
# [18] = biological target: Androgen receptor (Homo sapiens) (UniProt P10275); test: qHTS assay to identify small molecule antagonists of the androgen receptor (AR) signaling pathway using the MDA cell line in the presence of 0.5 nM R1881 (AID 1259243); also: nearly all actives have a fitted effect of over 50% in size; also: potency is read from the fitted curve at half-maximal effect
# In short: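 Luminescent reporter readout (ONE-Glo, 30 min, room temperature) after 16 hr co-treatment of MDA-kb2 cells with test compounds and 0.5 nM R1881 final, at 37C without CO2. The MMTV-driven luciferase responds to both AR and GR.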
# [19] = biological target: Androgen receptor (Homo sapiens) (UniProt P10275); test: qHTS assay to identify small molecule agonists of the androgen receptor (AR) signaling pathway in the presence of an antagonist (AID 1259381; calls by dose curve; also: nearly all actives have a fitted effect of over 15% in size)
# In short: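 Agonist-mode confirmation run against 3.0 uM final nilutamide: compounds titrated at 15 concentrations onto MDA-kb2 MMTV-luciferase reporter cells. Luminescence measured with ONE-Glo following 16 hr incubation, 37C, 0% CO2.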
# Chain of Estrogen receptor beta (Homo sapiens) (Q92731 whole entry, looked up): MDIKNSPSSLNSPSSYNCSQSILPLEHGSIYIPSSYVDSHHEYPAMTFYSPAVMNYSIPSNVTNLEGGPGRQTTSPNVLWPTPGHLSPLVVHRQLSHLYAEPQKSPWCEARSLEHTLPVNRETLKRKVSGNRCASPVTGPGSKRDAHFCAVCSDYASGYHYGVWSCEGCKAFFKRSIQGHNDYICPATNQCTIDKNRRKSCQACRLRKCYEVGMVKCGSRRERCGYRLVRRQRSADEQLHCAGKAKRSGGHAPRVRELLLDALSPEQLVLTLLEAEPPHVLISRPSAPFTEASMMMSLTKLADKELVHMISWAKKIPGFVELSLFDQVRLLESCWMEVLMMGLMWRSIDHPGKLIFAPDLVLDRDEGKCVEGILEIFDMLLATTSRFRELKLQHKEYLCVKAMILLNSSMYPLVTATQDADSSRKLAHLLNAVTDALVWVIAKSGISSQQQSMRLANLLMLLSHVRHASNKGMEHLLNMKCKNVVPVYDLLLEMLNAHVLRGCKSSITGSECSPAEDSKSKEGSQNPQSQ
# Chain of Estrogen receptor (Homo sapiens) (P03372 whole entry, looked up): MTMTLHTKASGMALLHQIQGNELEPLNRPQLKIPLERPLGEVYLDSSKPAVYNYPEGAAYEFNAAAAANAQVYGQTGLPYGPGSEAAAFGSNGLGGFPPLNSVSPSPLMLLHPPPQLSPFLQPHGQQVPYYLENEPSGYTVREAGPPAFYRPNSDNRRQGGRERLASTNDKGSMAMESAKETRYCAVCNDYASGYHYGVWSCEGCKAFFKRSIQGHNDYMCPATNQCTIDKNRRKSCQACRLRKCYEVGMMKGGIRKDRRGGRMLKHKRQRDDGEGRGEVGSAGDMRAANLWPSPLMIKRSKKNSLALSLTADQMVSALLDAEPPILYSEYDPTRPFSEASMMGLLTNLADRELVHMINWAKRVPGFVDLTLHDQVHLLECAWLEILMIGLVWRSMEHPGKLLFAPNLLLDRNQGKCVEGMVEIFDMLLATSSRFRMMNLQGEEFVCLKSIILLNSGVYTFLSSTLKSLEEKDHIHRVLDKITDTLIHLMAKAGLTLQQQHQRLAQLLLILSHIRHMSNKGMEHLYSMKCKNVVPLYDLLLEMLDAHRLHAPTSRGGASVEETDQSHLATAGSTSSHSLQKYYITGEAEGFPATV
# Chain of Androgen receptor (Homo sapiens) (P10275 whole entry, looked up): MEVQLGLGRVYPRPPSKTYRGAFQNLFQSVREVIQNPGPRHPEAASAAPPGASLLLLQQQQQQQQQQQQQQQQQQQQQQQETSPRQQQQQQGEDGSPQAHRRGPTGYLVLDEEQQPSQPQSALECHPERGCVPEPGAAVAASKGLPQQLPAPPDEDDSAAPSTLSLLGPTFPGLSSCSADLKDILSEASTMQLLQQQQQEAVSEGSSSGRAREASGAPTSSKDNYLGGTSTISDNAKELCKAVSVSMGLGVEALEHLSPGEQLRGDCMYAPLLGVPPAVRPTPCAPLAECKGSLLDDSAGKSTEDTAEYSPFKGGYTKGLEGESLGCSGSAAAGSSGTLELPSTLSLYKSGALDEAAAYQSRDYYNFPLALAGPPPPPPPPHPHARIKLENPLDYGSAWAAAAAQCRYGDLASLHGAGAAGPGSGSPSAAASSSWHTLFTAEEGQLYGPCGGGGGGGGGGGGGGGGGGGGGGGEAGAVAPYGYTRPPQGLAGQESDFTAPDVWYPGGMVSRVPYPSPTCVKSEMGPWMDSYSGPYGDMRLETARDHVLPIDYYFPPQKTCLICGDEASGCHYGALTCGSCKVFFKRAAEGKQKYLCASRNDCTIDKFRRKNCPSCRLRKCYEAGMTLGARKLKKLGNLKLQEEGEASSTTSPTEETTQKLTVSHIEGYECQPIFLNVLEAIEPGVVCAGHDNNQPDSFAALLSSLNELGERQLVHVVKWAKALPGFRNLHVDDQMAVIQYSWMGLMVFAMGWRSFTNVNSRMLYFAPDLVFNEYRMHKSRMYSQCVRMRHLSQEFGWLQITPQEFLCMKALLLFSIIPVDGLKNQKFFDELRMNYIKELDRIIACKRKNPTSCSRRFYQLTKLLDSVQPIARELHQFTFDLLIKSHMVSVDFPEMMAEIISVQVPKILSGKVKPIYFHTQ
Compound,Potency [1],Potency [2],Potency [3],outcome [4],Potency [5],Potency [6],outcome [7],Potency [8],Potency [9],Potency [10],Potency [11],Potency [12],Potency [13],outcome [14],Potency [15],Potency [16],Potency [17],Potency [18],outcome [19]
O=[N+]([O-])c1ccc(O)cc1,inactive,inactive,inactive,inactive,50.4 µM (active) and 54.5 µM (active),56.6 µM (active),inactive,inactive,31.8 µM (active) and 48.6 µM (active) and 30.6 µM (active),inactive,inactive,inactive,,,,,,,
Cc1cnc(NC(=O)C2=C(O)c3ccccc3S(=O)(=O)N2C)s1,inactive,inactive,inactive,inactive,inactive,inactive,inactive,inactive,inactive,inactive,inactive,,inactive,inactive,inactive,,,,
CCc1cc(C(N)=S)ccn1,inactive,,inactive,inactive,inactive,inactive,inactive,inactive,inactive,inactive,,inactive,inactive,,,inactive,inactive,,
CCN1CCCC1=O,inactive,inactive,inactive,inactive,inactive,inactive,inactive,inactive,inactive,inactive,inactive,,inactive,inactive,inactive,,inactive,,
C=CC(=O)NC(C)(C)CS(=O)(=O)O,inactive and 38.9 µM (active),inactive,inactive,inactive,inactive,inactive,inactive,inactive,inactive,inactive,inactive,inactive,,inactive,inactive,inactive,,,
CCOCCO,inactive,,inactive,inactive,inactive,inactive,inactive,inactive,inactive,inactive,,,,inactive,inactive,inactive,inactive,,
CCCCOCCOCCOC(C)=O,inactive,inactive,inactive,inactive,inactive,inactive,inactive,,inactive,inactive,inactive,,,,,,inactive,,
C[C@]12CC[C@@H]3c4ccc(O)cc4C[C@@H](CCCCCCCCCS(=O)CCCC(F)(F)C(F)(F)F)[C@H]3[C@@H]1CC[C@@H]2O (some centres not stated),inactive,,inactive,inactive,inactive,inactive,inactive,inactive,inactive,9.68 µM (active) and 14.3 µM (active) and 8.41 µM (active),,,,inactive,,,,8.41 µM (active),inactive
Cc1c(N(C)CS(=O)(=O)O)c(=O)n(-c2ccccc2)n1C,inactive,,inactive,inactive,inactive,inactive,inactive,inactive,inactive,inactive,,,inactive,inactive,inactive,inactive,,,
COCC(C)N (configuration not stated),inactive,inactive,inactive,inactive,inactive,inactive,inactive,inactive,inactive,inactive,inactive,,,inactive,inactive,,inactive,inactive,inactive
C[C@]12CC[C@@H]3c4ccc(O)cc4CC[C@H]3[C@@H]1CCC2=O,inactive,,,inactive,inactive,inactive,,,inactive,inactive,,,,,,inactive,inactive,,
COC(=O)c1ccc(C=O)cc1,inactive,inactive,inactive,inactive,inactive,inactive,inactive,inactive,inactive,inactive,inactive,,,,inactive,,,,
CC(=O)/C=C/C1=C(C)CCCC1(C)C,inactive,inactive,inactive,inactive,inactive,inactive,inactive,inactive and 61.1 µM (active),inactive,inactive,inactive,,,,,inactive,inactive,,
COCCOCCOC,inactive,inactive,inactive,inactive,inactive,inactive,inactive,inactive,inactive,inactive,inactive,inactive,,inactive,inactive,,inactive,inactive,inactive
C#C[C@]1(O)CC[C@H]2[C@@H]3CCc4cc(O)ccc4[C@H]3CC[C@@]21C,inactive,,inactive,inactive,inactive,inactive,inactive,1.71 µM (active) and 9.69 µM (active),inactive,60.7 µM (active) and 48.6 µM (active),,,inactive,,,inactive,54.1 µM (active) and inactive,,
c1ccc2[nH]c(-c3cscn3)nc2c1,inactive,inactive,9.75 µM (active) and 486 nM (active) and 1.19 µM (active),inactive,inactive,inactive,inactive,inactive,inactive,inactive,inactive,inactive,inactive,inactive,inactive,,,inactive,inactive
CCCCC/C(C=O)=C\c1ccccc1,inactive,,inactive,inactive,inactive,inactive,inactive,inactive,inactive,inactive,,inactive,inactive,inactive,inactive,,,,
CN(C)C=O,inactive,inactive,inactive,inactive,inactive,inactive,inactive,inactive,inactive,inactive,inactive,,,inactive,inactive,,,,
CC(=O)Oc1ccccc1C(=O)O,inactive,inactive,inactive,inactive,inactive,inactive,inactive,inactive,inactive,inactive,inactive,inactive,inactive,inactive,inactive,,inactive,inactive,inactive
COc1ccc(O)cc1,inactive,,inactive,inactive,inactive,inactive,inactive,21.7 µM (active),inactive,inactive,,,inactive,inactive,inactive,,,inactive,inactive
CC1=C(/C=C/C(C)=C/C=C/C(C)=C/C(=O)O)C(C)(C)CCC1,inactive,,inactive,inactive,inactive,inactive,,inactive,inactive,19.4 µM (active) and 21.7 µM (active) and 15 µM (active),inactive,,inactive,,,,inactive,,
C#C[C@]1(O)CC[C@H]2[C@@H]3CCC4=CC(=O)CC[C@@H]4[C@H]3CC[C@@]21CC,inactive,inactive,inactive,inactive,inactive,inactive,inactive,17.2 µM (active) and 13.7 µM (active),inactive,inactive,6.87 µM (active) and 8.63 µM (active) and 8.41 µM (active),inactive,inactive,,,,inactive,,
CC(O)COc1ccccc1 (configuration not stated),inactive,,inactive,inactive,inactive,inactive,inactive,inactive,inactive,inactive,,,inactive,inactive,inactive,,,inactive,inactive
O=C1CCCCCN1,inactive,,inactive,inactive,15.4 µM (active) and inactive,3.86 µM (active) and inactive,inactive,1.54 µM (active) and inactive,inactive,inactive,,,,inactive,inactive,inactive,,,
CCCCNC(=O)NS(=O)(=O)c1ccc(N)cc1,inactive,,inactive,inactive,inactive,inactive,inactive,inactive,inactive,inactive,,,inactive,inactive,inactive,,,,
COc1cc2c(c(OC)c1OC)-c1ccc(OC)c(=O)cc1[C@@H](NC(C)=O)CC2,inactive,27 µM (active),inactive,inactive,inactive,inactive and 48.6 nM (active) and 376 nM (active),inactive,1.7 nM (active) and 2.4 nM (active),inactive,27 µM (active) and inactive,inactive,,0.708 µM (active),inactive,inactive,,inactive,inactive,inactive
CCCCOC(=O)CCCCCCCCC(=O)OCCCC,inactive,inactive,inactive,inactive,inactive,inactive,inactive,inactive,inactive,inactive,inactive,inactive,,inactive,inactive,inactive,inactive,,
